Measurements published in PubChem BioAssay (NCATS).
Several values for one entry are separate records, joined by “and”; a condition that tells them apart may be missing. Equal values may be shown once. Results filed as inconclusive are left out. Entries that show only a call come without a potency. Activity calls are given as the source filed them. Unless noted, calls come from the whole dose curve; as a rule, active = well fitted curve in the direction sought with a large enough effect; inconclusive = small, poorly fitted or top-dose-only effect, or another doubt; inactive = no such curve, though single readings can be large; an effect the other way counts as inactive or inconclusive.

What was measured:
[1] = Cell Viability - Hek293 (AID 427;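 active = compounds whose dose-response curve shows a full or clear partial loss of cell viability, called from curve shape rather than a numeric limit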;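 note: potency is the fitted concentration of half-maximal effect; cells exposed to compound for 40 hours at 37 °C before reading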); settings: qHTS
Procedure, shortened: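 HEK293 cells in complete medium were exposed to compound for 40 hr at 37 °C, then cellular ATP was read by CellTiter-Glo luminescence. Data were normalized to DMSO (basal) and 100 uM tamoxifen (100% inhibition), and AC50 came from Hill fits.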

[2] = Cell Viability - SK-N-SH (AID 435; calls by dose curve;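 note: potency is the fitted concentration of half-maximal effect; compound exposure lasted 40 h at 37 °C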); settings: SK-N-SH neuroblastoma cell viability qHTS
Procedure, shortened: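 SK-N-SH neuroblastoma cells (1500/well) treated 40 h at 37 °C in complete medium; viability read as cellular ATP by CellTiter-Glo luminescence. Normalized to DMSO and 100 uM tamoxifen; AC50 from Hill fits of qHTS concentration-response.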

[3] = Cell Viability - N2a (AID 540); settings: N2a mouse neuroblastoma cell viability; activity change, negative = cytotoxicity: at 92.2 µM (top of the series); note: nearly all actives have a fitted effect of over 45% in size
Procedure, shortened: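 Mouse neuroblastoma N2a cells (1500/well) were preincubated 5 hr at 37 °C, then exposed to compounds for 40 hr at 37 °C in complete medium. Viability was read as intracellular ATP by CellTiter-Glo luminescence; AC50 from Hill fits.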

[4] = Cellular Toxicity (caspase-3) HepG2 (AID 654); settings: HepG2 caspase-3 activation, luminescence, 0% = DMSO only, 100% = tamoxifen; series mostly up to 92.2 µM;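 note: cells exposed to compound for 16 hours before reading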
Procedure, shortened: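 HepG2 cells (1500/well) in complete medium were treated with compounds for 16 hr at 37 °C. Caspase-3/7 activity was then read as luminescence from peptide-aminoluciferin cleavage. AC50 came from Hill fits, normalized to DMSO and 100 uM tamoxifen.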

[5] = Cellular Toxicity (caspase-3) Mesangial (AID 660); settings: mesangial cells, normalized: DMSO 0%, 100 µM tamoxifen 100%; series mostly up to 91.7 µM;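 note: cells exposed to compound for 16 h before the caspase read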
Procedure, shortened: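 Human renal glomerular mesangial cells (1000/well) were treated with compounds for 16 h at 37 °C in complete medium, then caspase 3/7 activity was read by Caspase-Glo luminescence. Data were normalized to DMSO and 100 uM tamoxifen; AC50 from Hill fits.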

[6] = Cellular Toxicity (caspase-3) Hek293 (AID 664); settings: HEK293 caspase-3 activation, DMSO = 0%, 100 µM tamoxifen = 100%; at 92.2 µM (top of the series);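 note: cells exposed to compound for 16 h at 37 °C before readout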
Procedure, shortened: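 HEK293 cells were exposed to compounds in complete medium for 16 hr at 37 °C, then caspase-3/7 activity was read by Caspase-Glo 3/7 luminescence after 20 min at room temperature. Data normalized to DMSO and 100 uM tamoxifen; AC50 from Hill fits.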

[7] = MultiTox-Fluor Cytotoxicity Assay - LYMP1-002 - Dead Cells (AID 960); settings: LYMP1-002 lymphoblastoid cells, dead-cell protease fluorescence; series mostly up to 46.1 µM; note: nearly all actives have a fitted effect of over 60% in size; note: potency is the fitted concentration of half-maximal effect
Procedure, shortened: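 Human lymphoblastoid cells (LYMP1-002), 2500/well in complete medium, were exposed to compounds for 16 hr at 37 C. Dead-cell protease activity was read as bis-AAF-R110 fluorescence (Ex/Em 485/520), normalized to DMSO and 15 uM tetraoctylammonium bromide; AC50 from Hill fits.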

[8] = Cell Viability - LYMP2-024 (AID 988); settings: LYMP2-024 lymphoblastoid cell viability; series mostly up to 92.2 µM; note: nearly all actives have a fitted effect of over 60% in size
Procedure, shortened: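 Human lymphoblastoid cells (2500/well) in complete medium were preincubated 5 hr at 37 C, then exposed to compounds for 24 hr at 37 C. Intracellular ATP was read by CellTiter-Glo luminescence; AC50 from Hill-equation fits of concentration-response data.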

[9] = Cell Viability - LYMP2-026 (AID 989); settings: LYMP2-026 lymphoblastoid cell viability, qHTS; series mostly up to 92.2 µM; note: nearly all actives have a fitted effect of over 50% in size
Procedure, shortened: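 Human lymphoblastoid cells (2500/well) in complete medium were preincubated 5 hr at 37 C, then exposed to compounds for 24 hr at 37 C. Cellular ATP was read by CellTiter-Glo luminescence; AC50 from Hill-equation fits of concentration-response data.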

[10] = Cell Viability - LYMP1-002 - Assay at 24 hr (AID 993); settings: LYMP1-002 lymphoblastoid cells viability; series mostly up to 92.2 µM
Procedure, shortened: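 Human lymphoblastoid LYMP1-002 cells, 2500/well in complete medium, were treated with compounds for 24 h at 37 C; intracellular ATP was read by CellTiter-Glo luminescence. AC50 values came from Hill-equation fits of qHTS concentration-response data.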

[11] = qHTS assay for small molecule agonists of retinoid X receptor alpha signaling (AID 588544); settings: HEK293T RXRa-UAS-bla, beta-lactamase reporter, 18 h; 530 nm emission
[12] = molecular target: Thyroid hormone receptor beta (Homo sapiens) (UniProt P10828); test: qHTS assay for small molecule agonists of thyroid hormone receptor beta signaling (AID 588545; calls by dose curve); settings: TR-UAS-bla GripTite HEK 293, beta-lactamase ratio, agonist mode, 18 h; series mostly up to 76.7 µM
Procedure, shortened: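 In this cell-based screen, titrated compounds act on HEK 293 cells held in medium with 2% charcoal/dextran FBS, NEAA and pyruvate for 18 hrs at 37 C. Responses are expressed relative to T3 (10 nM) as 100% and basal DMSO as 0%.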

[13] = molecular target: Retinoic acid receptor RXR-alpha (Homo sapiens) (UniProt P19793); test: qHTS assay for small molecule antagonists of retinoid X receptor alpha signaling (AID 588546; active = well fitted inhibition curve with a large enough effect in the signal ratio, with a control signal flat, not every such curve was filed as active; the % refers to the signal ratio;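 note: cells stimulated with 9-cis-retinoic acid as agonist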); settings: HEK293T RXRa-UAS-bla, beta-lactamase ratio, antagonist mode
Procedure, shortened: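 Beta-lactamase reporter inhibition, read as CCF4 fluorescence ratio (ex 405, em 460/530 nm) after 2 h at RT. HEK293T UAS-bla cells, 2500/well, were stimulated with 9-cis-RA at 500 or 100 nM final alongside test compound for 18 h at 37 C.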

[14] = molecular target: Tumor necrosis factor (Homo sapiens) (UniProt P01375); test: qHTS assay to identify small molecules that stimulate Tumor Necrosis Factor-alpha (TNF-alpha) secretion (AID 651757; active = well fitted curve in the direction sought with a large enough effect in the signal ratio; the % refers to the signal ratio); settings: Human cells, HTRF 665/615 ratio; series mostly up to 92.2 µM
Procedure, shortened: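 THP-1 cells were exposed to compounds for 17 hrs at 37 C, after which secreted TNF-alpha was measured by homogeneous HTRF (TR-FRET) using cryptate- and XL665-labeled anti-TNF-alpha antibodies, read after 3 hr at room temperature.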

[15] = molecular target: Nuclear receptor ROR-gamma (Homo sapiens) (UniProt P51449); test: qHTS assay for small molecule antagonists of the retinoid-related orphan receptor gamma (ROR-gamma) signaling pathway (AID 651802); settings: ROR-gamma antagonist cell reporter assay; series mostly up to 92.2 µM; note: nearly all actives have a fitted effect of over 60% in size; note: potency is the fitted concentration of half-maximal effect
Procedure, shortened: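 CHO cells carrying TET-inducible ROR-gamma and an ROR response element–luciferase reporter were exposed to compound, then induced with doxycycline. After 16hr at 37C, luminescence was read; lower signal indicates antagonism.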

[16] = qHTS assay for small molecule agonists of the antioxidant response element (ARE) signaling pathway measured by Nrf2-dependant transcriptional activity (AID 720636; active = well fitted curve in the direction sought with a large enough effect in the repeat runs; an effect the other way counts as inactive or inconclusive;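 note: HepG2 cells with an ARE-driven luciferase reporter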); settings: ARE-luc HepG2, Nrf2 luciferase reporter, 16 h; series mostly up to 92.4 µM
Procedure, shortened: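 Attachment 6 hr at 37 C, then compound versus DMSO vehicle for 16 hr in ARE-luc HepG2 cells (1% dialyzed FBS); luminescence recorded 30 min after ONE-Glo addition at room temperature.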

[17] = qHTS assay for cell viability of the p53RE-bla HCT-116 cell line (AID 743292); settings: p53RE-bla HCT-116 viability, ATP luminescence, 16 h; series mostly up to 95 µM; note: nearly all actives have a fitted effect of over 55% in size
Procedure, shortened: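 Compound-exposed HCT-116 (p53RE-bla) cells, 4,000 per well, were kept 16 h at 37 C following a 5 h preincubation. Cell number was estimated from total ATP by CellTiter-Glo luminescence read after 30 min at room temperature.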

[18] = MultiTox-Fluor Cytotoxicity Assay - LYMP1-001 - Dead Cells (AID 946); settings: LYMP1-001 lymphoblastoid cells, dead-cell protease fluorescence; series mostly up to 92.2 µM
Procedure, shortened: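 LYMP1-001 lymphoblastoid cells (2500/well) treated 16 h at 37 C. Dead-cell protease cleavage of bis-AAF-R110 read at Ex/Em 485/520. Normalized to DMSO and 15 uM tetraoctylammonium bromide; AC50 from Hill fits.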

[19] = Cell Viability - LYMP1-002 - Assay at 16 hr (AID 948); settings: LYMP1-002 lymphoblastoid cell viability; series mostly up to 92.2 µM
Procedure, shortened: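 LYMP1-002 human lymphoblastoid cells, 2500/well, were treated with compounds for 16 hr at 37 C in complete medium. Viability was read as intracellular ATP by CellTiter-Glo luminescence, and AC50 was derived from a Hill fit to concentration-response data.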

[20] = Cell Viability - LYMP2-003 (AID 965); settings: LYMP2-003 lymphoblastoid cell viability; series mostly up to 92.2 µM;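 note: cells exposed to compounds for 24 h before reading; nearly all actives have a fitted effect of over 50% in size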
Procedure, shortened: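 Human lymphoblastoid LYMP2-003 cells, 2500/well, exposed to compounds for 24 h at 37 C in complete medium. Viability read as intracellular ATP by CellTiter-Glo luminescence; AC50 from Hill-equation fits of qHTS concentration-response data.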

Sequence of Retinoic acid receptor RXR-alpha (Homo sapiens) (P19793 whole entry, looked up): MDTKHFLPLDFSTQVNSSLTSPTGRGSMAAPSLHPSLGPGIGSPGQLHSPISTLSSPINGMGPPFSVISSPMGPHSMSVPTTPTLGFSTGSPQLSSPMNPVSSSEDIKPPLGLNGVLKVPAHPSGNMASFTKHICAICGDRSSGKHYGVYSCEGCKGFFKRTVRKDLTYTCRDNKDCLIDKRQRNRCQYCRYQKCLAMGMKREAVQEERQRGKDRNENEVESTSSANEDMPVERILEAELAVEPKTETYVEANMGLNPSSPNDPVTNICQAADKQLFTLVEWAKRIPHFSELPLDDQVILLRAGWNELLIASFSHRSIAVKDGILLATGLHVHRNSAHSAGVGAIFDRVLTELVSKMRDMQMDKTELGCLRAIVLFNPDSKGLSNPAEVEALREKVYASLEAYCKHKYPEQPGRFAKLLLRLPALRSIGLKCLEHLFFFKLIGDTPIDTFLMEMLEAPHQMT
Sequence of Tumor necrosis factor (Homo sapiens) (P01375 whole entry, looked up): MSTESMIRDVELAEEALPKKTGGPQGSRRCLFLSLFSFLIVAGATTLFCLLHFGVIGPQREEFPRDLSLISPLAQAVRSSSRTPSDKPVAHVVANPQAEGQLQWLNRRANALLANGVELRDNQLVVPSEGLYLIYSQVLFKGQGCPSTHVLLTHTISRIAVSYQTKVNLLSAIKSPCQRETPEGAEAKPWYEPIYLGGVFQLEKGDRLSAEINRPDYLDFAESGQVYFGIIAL
Sequence of Thyroid hormone receptor beta (Homo sapiens) (P10828 whole entry, looked up): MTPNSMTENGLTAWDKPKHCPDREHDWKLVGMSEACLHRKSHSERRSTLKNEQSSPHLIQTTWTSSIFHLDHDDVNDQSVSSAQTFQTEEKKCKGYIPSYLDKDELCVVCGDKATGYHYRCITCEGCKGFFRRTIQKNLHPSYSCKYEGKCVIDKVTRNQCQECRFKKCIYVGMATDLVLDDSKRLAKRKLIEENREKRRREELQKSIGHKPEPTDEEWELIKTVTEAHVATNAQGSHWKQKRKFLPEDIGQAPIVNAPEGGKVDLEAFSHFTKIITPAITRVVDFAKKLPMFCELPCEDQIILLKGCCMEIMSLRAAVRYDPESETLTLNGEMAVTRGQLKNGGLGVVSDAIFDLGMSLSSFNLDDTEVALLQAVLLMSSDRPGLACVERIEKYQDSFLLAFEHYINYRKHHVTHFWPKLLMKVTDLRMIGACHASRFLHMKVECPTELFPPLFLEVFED
Sequence of Nuclear receptor ROR-gamma (Homo sapiens) (P51449 whole entry, looked up): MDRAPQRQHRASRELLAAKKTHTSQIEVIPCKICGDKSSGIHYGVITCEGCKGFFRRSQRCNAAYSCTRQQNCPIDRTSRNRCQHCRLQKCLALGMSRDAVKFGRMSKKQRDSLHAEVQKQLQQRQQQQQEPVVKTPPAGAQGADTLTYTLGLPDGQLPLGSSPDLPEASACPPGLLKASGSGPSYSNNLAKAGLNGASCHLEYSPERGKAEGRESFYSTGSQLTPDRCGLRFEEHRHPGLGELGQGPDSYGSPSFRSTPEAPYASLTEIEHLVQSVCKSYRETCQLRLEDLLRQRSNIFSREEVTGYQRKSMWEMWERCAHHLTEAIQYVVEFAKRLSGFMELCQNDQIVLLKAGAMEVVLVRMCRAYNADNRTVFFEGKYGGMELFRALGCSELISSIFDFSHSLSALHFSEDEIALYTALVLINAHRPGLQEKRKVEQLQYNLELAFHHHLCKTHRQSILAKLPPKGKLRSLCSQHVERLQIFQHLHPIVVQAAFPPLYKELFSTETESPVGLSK

Cc1cc(C)cc(OP(=O)(Oc2cc(C)cc(C)c2)Oc2cc(C)cc(C)c2)c1
Potency [1]: > 92 µM (inactive) | Potency [2]: > 92 µM (inactive) | activity change, negative = cytotoxicity [3]: -83.5% (active) | outcome [4]: inactive | outcome [5]: inactive | caspase-3 activation [6]: 1.43% (inactive) | Potency [7]: 31.6 µM (active) | Potency [8]: inactive | Potency [9]: inactive | Potency [10]: inactive | max response [11]: -11.1% | Potency [12]: inactive | max response [13]: 28.5% (inactive) | outcome [14]: inactive | Potency [15]: 26.6 µM (active) | Potency [16]: inactive | Potency [17]: inactive

CC(C#N)CCC#N (configuration not stated)
Potency [1]: > 92 µM (inactive) | Potency [2]: > 92 µM (inactive) | Potency [3]: inactive | caspase-3 activation [6]: 0.584% (inactive) | outcome [18]: inactive | outcome [19]: inactive | Potency [7]: inactive | Potency [20]: inactive | Potency [8]: inactive | Potency [9]: inactive | Potency [10]: inactive | max response [11]: -11.4% | Potency [12]: inactive | max response [13]: -1.63% (inactive) | outcome [14]: inactive | Potency [15]: inactive | Potency [16]: inactive | Potency [17]: inactive

Nc1c(Br)cc([N+](=O)[O-])cc1[N+](=O)[O-]
Potency [1]: > 92 µM (inactive) | Potency [2]: > 92 µM (inactive) | outcome [4]: inactive | outcome [5]: inactive | outcome [18]: inactive | outcome [19]: inactive | Potency [7]: inactive | Potency [20]: inactive | Potency [9]: inactive | Potency [10]: inactive | max response [11]: -9.23% | Potency [12]: inactive | Potency [15]: inactive | Potency [17]: inactive

[O-][Cl+2]([O-])O
Potency [1]: > 92 µM (inactive) | Potency [2]: > 92 µM (inactive) | Potency [3]: inactive | outcome [5]: inactive | caspase-3 activation [6]: -0.13% (inactive) | outcome [19]: inactive | Potency [7]: inactive | Potency [20]: inactive | Potency [8]: inactive | Potency [10]: inactive | max response [11]: 6.62% | max response [13]: -4.77% (inactive) | outcome [14]: inactive | Potency [16]: inactive | Potency [17]: inactive

Nc1ccc([N+](=O)[O-])cc1N
Potency [1]: > 92 µM (inactive) | Potency [2]: > 92 µM (inactive) | Potency [3]: inactive | outcome [4]: inactive | outcome [5]: inactive | caspase-3 activation [6]: 0.611% (inactive) | outcome [18]: inactive | outcome [19]: inactive | Potency [7]: inactive | Potency [20]: inactive | Potency [8]: inactive | Potency [9]: inactive | Potency [10]: inactive | max response [11]: -12.1% | Potency [12]: inactive | max response [13]: -24.9% (inactive) and -14.3% (inactive) | Potency [15]: 42.2 µM (active) | Potency [17]: inactive
